NPYLR7 agonist: agonists of mosquito NPYLR7 receptor, primary screen, cell-based, Aedes aegypti, calcium fluorescence, mosquito biting behavior. Aedes aegypti neuropeptide Y-like receptor 7 (NPYLR7). HEK293T NPYLR7/Galpha15, GCaMP6s calcium fluorescence. activation, % at 10 µM. 0.15% of 270,000 active. AID 1259423, 2018; in the data active = activation above about 40%;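 also: 0% = vehicle and 100% = reference agonist at the receptor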
hcGAS inh: Primary biochemical luminescence assay for human cyclic GMP-AMP synthase inhibitors; recombinant h-cGAS, ATP depletion, Kinase-Glo luminescence; Q8N884; 0.081% of 290,000 active; AID 1259398, 2018; inhibition, % at 12.5 µM;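 also: 0% = vehicle reaction and 100% = reaction without DNA for no activity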
mcGAS inh: cyclic GMP-AMP synthase inhibitors, mouse, primary biochemical chemiluminescence. Q8C6L5. recombinant cGAS, Kinase-Glo ATP depletion luminescence. inhibition, % at 12.5 µM. 0.15% of 160,000 active. AID 1259399, 2018;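 also: 0% = negative control wells and 100% = reference inhibitor with no enzyme activity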
Active calls of the source: *; · = no result given; ! = not confirmed by another sample. Hits are enriched below; roughly 0.3% of the tested compounds scored in any of these assays. Rule as the data show it, unless noted: active = inhibition above about 40%; inactive = the rest.

SMILES	NPYLR7 agonist	hcGAS inh	mcGAS inh
CN1CCC2(CC1)CCN(Cc1cc3ccc(F)cc3[nH]c1=O)C2	39	-3	·
CC[C@@]1(O)C[C@H](O[C@H]2C[C@H](N(C)C)[C@H](O)[C@H](C)O2)c2c(cc3c(c2O)C(=O)c2c(O)ccc(O)c2C3=O)[C@H]1C(=O)OC	9	44*	·
CCC(=O)Nc1ccc(OCC(=O)N2CCC(N(C)C)C2)cc1 (stereo not given)	-4	-2	·
O=C1NC(=O)N(Cc2ccccc2)C(=O)/C1=C\c1ccco1	-5	35	44*
N#Cc1c(O)c(Cl)c(Cl)c(C#N)c1Cl	4	30	55*
Cc1ccccc1N1C(=O)/C(=C/c2ccco2)C(=O)NC1=S	-2	41*	86*
O=C1Nc2ccccc2C12CCN(Cc1ccnn1-c1ccccc1)CC2	-4	-3	·
N#CC(C#N)=Cc1ccc2ncccc2c1	7	-7	·
Nc1c2c(nc3sc4c(c13)CCCC4)CCCCC2	42*	-8	-6
CCOC(=O)[C@]12C[C@@H](Oc3ccccc3)[C@@]1(c1ccccc1)NC(=O)C2=O	-5	3	·
O=C1C=C2C(=CCOC2O)O1 (stereo not given)	·	88*	106*
CN1CCC2(CC1)CNCC2c1nc(C2CC2)n[nH]1 (stereo not given)	·	-6	-4
CN1[C@H]2CC[C@@H]1CN(C(=O)c1cc(-c3ccccc3)on1)CC2	7	1	·
Cc1ccc(NC2=NC(C)(C)CS2)cc1Cl	2	-14	·
O=C(Nc1ccc(F)c(F)c1F)c1cccn(Cc2ccccc2)c1=O	14	-2	·
COc1ccc2c3c([nH]c2c1)C(C)=NCC3	0	-6	-3
Cc1cccc(N2C(=O)NC(=O)/C(=C/c3cn(C)c4ccccc34)C2=O)c1	53*	0	1
COCCN1CCCC2(CCNC2)C1=O (stereo not given)	9	-8	·
CCOC(=O)C1(CCCc2ccccc2)CCN(C2CCC2)CC1	·	-8	·
O=c1c(O)c(-c2ccc(O)c(O)c2)oc2c(O)c(O)cc(O)c12	-3	47*	·
c1ccc(-c2ncc(CN3CCC4(CCCNC4)C3)cn2)nc1 (stereo not given)	-1	-9	·
CCN1CCN(C(=S)N=P(c2ccccc2)(N(CC)CC)N(CC)CC)CC1	0	0	·
CC1=CC(=O)c2c(O)cccc2C1=O	-8	4	·
CC(Cc1c(F)cccc1F)NC(=O)CSCC(N)=O (stereo not given)	3	18	·
CC[C@@]1(O)C[C@H](O)c2c(cc3c(c2O)C(=O)c2c(O)ccc(O)c2C3=O)[C@H]1C(=O)OC	-13	-6	·
SMILES	NPYLR7 agonist	hcGAS inh	mcGAS inh
Clc1ccc2c(N3CCCC4(CCNC4)C3)ccnc2c1 (stereo not given)	-9	1	-6
O=[N+]([O-])c1cc(O)c(O)c([N+](=O)[O-])c1	-6	3	8
CCOc1ccccc1NC(=O)CCN1[C@@H]2CC[C@H]1CC(O)C2 (stereo not given in full)	-5	-6	-13
O=C(O)C1C2C(=O)OCC12Br (stereo not given)	-12	1	·
N#CC1C(=N)Oc2c(c(=O)oc3ccccc23)C1c1cccc(F)c1 (stereo not given)	-2	4	4
N#CC(C#N)=Cc1ccc(-c2ccccc2)cc1	-2	-4	49*
O=[N+]([O-])c1cc([As](=O)(O)O)ccc1O	-9	83*!	·
COC(=O)[C@]12CCC(C)(C)C[C@H]1[C@H]1C(=O)C=C3[C@@]4(C)C=C(C#N)C(=O)C(C)(C)[C@@H]4CC[C@@]3(C)[C@]1(C)CC2	1	38	52*

Screening data (PubChem BioAssay)
